Among the data in ChEMBL document CHEMBL1961873, “Compounds: GSK PKIS; Assays: Nanosyn kinase panel” (2012) are inhibition values, retold here.

Experiment [1] concerns the target High affinity nerve growth factor receptor (Homo sapiens) (UniProt P04629). Particulars: at 1 µM.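 Further: each value is the mean percent inhibition of TRKA.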
The target in experiment [2] is BDNF/NT-3 growth factors receptor (Homo sapiens) (UniProt Q16620). Particulars: at 0.1 µM.
Experiment [3] shares this target. Particulars: at 1 µM.
Experiment [4] concerns the target NT-3 growth factor receptor (Homo sapiens) (UniProt Q16288). The note with it: at 0.1 µM.
The target is the same in experiment [5]. Particulars: at 1 µM.
Experiment [6] concerns the target T1, Tyrosine-protein kinase TXK (Homo sapiens) (UniProt P42681).
T1 sequence (whole entry): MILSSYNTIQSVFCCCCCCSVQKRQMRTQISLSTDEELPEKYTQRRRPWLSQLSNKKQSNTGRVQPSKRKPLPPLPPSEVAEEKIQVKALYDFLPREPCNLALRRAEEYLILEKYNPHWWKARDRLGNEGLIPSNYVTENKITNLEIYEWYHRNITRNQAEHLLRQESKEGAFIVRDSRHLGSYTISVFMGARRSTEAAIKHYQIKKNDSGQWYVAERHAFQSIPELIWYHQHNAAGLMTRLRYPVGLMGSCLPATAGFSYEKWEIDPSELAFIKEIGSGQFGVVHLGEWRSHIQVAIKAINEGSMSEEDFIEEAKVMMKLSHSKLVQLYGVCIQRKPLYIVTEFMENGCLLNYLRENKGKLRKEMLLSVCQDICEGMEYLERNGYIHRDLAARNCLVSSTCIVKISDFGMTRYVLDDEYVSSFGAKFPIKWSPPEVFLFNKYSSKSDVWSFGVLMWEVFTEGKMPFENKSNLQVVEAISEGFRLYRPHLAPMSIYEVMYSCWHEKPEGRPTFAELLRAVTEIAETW
Particulars: at 0.1 µM.

Experiment [7] deals with T1, Tyrosine-protein kinase TXK (Homo sapiens). Particulars: at 1 µM.
For experiment [8], the target named is Non-receptor tyrosine-protein kinase TYK2 (Homo sapiens) (UniProt P29597). Particulars: at 0.1 µM.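 Further: each value is a mean of the inhibition readings.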
In experiment [9] the target is T2, Dual specificity protein kinase TTK (Homo sapiens) (UniProt P33981).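 Further: reported figures are mean TTK inhibition at 1 µM.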
T2 sequence (whole entry): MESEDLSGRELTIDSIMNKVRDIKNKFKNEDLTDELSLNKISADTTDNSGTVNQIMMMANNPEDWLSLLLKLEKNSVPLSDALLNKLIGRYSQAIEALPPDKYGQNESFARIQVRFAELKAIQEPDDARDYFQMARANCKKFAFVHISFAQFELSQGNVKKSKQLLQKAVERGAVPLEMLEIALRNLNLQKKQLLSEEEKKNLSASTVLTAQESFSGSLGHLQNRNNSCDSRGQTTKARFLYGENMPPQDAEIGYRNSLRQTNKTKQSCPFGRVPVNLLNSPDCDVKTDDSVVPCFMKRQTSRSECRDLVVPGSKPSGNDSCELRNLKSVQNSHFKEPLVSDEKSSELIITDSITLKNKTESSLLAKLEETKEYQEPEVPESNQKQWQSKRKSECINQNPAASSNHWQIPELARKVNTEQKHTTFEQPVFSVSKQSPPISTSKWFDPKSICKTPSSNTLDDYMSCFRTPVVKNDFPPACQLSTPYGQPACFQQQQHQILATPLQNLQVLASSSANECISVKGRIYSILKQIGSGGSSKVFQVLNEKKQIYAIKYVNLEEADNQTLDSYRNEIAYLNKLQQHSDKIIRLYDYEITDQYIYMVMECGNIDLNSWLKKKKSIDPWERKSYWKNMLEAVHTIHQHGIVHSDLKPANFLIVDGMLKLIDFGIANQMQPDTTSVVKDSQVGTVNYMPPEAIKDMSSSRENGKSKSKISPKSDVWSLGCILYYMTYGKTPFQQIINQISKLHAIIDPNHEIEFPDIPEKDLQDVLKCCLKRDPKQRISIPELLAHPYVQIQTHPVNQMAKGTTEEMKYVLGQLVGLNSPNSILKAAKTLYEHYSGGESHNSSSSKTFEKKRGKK
The note with it: at 1 µM.

Experiment [10] has as its target T3, Aurora kinase A (Homo sapiens) (UniProt O14965).
T3 sequence (whole entry): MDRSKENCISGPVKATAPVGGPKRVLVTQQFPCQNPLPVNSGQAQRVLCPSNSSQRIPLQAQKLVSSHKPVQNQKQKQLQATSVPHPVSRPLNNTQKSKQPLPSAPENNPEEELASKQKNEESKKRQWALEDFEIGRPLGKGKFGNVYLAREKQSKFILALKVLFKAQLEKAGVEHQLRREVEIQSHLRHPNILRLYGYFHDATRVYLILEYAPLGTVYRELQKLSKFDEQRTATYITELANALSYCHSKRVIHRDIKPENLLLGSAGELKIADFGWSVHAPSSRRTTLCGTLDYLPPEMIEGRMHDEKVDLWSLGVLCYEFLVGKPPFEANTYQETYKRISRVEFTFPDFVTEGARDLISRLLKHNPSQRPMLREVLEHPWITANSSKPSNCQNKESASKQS
The note with it: at 0.1 µM.

Experiment [11] deals with T3, Aurora kinase A (Homo sapiens). Particulars: at 1 µM.
Experiment [12] addresses Aurora kinase B (Homo sapiens) (UniProt Q96GD4). The note with it: at 0.1 µM.
The target is the same in experiment [13]. The note with it: at 1 µM.
Experiment [14] deals with T4, Aurora kinase C (Homo sapiens) (UniProt Q9UQB9).
T4 sequence (whole entry): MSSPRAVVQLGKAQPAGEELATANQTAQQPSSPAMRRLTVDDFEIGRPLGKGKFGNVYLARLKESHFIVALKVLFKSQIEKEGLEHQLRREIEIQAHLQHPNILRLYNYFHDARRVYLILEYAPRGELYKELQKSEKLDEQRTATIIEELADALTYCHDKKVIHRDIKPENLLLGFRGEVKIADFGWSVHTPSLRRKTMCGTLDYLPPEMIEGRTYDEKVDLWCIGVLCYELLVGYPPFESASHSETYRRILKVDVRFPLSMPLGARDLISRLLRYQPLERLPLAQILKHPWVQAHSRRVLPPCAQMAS
Particulars: at 0.1 µM.

Experiment [15] deals with T4, Aurora kinase C (Homo sapiens). Particulars: at 1 µM.
Experiment [16] deals with Serine/threonine-protein kinase 10 (Homo sapiens) (UniProt O94804). Particulars: at 0.1 µM.
Sequence of Serine/threonine-protein kinase 10 (Homo sapiens) (O94804 whole entry, looked up): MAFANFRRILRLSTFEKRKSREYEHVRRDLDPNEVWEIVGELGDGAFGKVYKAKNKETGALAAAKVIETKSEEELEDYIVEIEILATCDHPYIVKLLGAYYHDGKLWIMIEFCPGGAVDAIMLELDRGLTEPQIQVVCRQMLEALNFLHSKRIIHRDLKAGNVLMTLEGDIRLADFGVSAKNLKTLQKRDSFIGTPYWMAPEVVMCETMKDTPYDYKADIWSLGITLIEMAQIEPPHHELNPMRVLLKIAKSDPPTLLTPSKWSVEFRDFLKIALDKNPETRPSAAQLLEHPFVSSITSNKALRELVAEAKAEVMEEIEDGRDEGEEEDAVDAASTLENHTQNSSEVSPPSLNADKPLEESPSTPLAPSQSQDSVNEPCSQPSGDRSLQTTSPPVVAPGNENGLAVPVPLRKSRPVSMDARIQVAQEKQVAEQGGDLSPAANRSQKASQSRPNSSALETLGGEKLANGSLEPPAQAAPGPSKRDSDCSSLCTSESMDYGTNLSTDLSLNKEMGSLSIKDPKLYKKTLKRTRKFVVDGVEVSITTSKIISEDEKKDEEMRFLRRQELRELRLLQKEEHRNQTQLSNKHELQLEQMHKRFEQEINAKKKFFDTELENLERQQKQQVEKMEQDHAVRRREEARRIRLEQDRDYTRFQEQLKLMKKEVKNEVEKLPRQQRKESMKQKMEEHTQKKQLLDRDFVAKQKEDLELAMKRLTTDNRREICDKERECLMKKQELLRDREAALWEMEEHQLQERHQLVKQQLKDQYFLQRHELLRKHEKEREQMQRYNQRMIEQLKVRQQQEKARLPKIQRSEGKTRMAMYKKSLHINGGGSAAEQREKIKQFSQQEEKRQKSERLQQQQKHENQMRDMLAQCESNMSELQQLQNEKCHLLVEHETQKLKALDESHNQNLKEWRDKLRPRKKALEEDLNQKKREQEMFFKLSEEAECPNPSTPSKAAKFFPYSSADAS
For experiment [17] the target is unchanged. Particulars: at 1 µM.
For experiment [18], the target named is T5, Mitogen-activated protein kinase kinase kinase kinase 2 (Homo sapiens) (UniProt Q12851).
T5 sequence (whole entry): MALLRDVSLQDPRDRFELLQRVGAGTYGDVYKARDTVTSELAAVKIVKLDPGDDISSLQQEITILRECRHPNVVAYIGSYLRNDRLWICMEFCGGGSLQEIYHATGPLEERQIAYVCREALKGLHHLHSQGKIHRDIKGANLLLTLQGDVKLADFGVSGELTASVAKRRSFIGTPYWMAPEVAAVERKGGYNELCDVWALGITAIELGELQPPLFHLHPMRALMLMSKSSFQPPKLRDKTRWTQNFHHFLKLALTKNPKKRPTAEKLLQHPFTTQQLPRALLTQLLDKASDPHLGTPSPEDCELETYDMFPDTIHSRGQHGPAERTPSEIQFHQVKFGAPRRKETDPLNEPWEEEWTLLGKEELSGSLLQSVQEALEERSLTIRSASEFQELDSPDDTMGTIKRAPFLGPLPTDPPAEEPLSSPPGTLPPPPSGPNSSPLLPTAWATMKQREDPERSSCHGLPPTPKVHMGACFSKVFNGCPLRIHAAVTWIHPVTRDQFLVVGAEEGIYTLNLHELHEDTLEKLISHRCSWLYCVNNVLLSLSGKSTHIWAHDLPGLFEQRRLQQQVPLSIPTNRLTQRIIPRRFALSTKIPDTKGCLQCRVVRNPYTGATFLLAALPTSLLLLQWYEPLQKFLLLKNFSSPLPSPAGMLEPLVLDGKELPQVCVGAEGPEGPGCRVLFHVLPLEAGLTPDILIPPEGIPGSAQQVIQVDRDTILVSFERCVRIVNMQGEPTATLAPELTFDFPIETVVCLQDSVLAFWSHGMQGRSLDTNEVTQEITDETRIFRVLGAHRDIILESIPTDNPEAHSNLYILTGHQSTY
Particulars: at 0.1 µM.

In experiment [19] the target is T5, Mitogen-activated protein kinase kinase kinase kinase 2 (Homo sapiens). Particulars: at 1 µM.
The target in experiment [20] is Mitogen-activated protein kinase kinase kinase kinase 4 (Homo sapiens) (UniProt O95819). The note with it: at 0.1 µM.
Sequence of Mitogen-activated protein kinase kinase kinase kinase 4 (Homo sapiens) (O95819 2-1239 limits assumed): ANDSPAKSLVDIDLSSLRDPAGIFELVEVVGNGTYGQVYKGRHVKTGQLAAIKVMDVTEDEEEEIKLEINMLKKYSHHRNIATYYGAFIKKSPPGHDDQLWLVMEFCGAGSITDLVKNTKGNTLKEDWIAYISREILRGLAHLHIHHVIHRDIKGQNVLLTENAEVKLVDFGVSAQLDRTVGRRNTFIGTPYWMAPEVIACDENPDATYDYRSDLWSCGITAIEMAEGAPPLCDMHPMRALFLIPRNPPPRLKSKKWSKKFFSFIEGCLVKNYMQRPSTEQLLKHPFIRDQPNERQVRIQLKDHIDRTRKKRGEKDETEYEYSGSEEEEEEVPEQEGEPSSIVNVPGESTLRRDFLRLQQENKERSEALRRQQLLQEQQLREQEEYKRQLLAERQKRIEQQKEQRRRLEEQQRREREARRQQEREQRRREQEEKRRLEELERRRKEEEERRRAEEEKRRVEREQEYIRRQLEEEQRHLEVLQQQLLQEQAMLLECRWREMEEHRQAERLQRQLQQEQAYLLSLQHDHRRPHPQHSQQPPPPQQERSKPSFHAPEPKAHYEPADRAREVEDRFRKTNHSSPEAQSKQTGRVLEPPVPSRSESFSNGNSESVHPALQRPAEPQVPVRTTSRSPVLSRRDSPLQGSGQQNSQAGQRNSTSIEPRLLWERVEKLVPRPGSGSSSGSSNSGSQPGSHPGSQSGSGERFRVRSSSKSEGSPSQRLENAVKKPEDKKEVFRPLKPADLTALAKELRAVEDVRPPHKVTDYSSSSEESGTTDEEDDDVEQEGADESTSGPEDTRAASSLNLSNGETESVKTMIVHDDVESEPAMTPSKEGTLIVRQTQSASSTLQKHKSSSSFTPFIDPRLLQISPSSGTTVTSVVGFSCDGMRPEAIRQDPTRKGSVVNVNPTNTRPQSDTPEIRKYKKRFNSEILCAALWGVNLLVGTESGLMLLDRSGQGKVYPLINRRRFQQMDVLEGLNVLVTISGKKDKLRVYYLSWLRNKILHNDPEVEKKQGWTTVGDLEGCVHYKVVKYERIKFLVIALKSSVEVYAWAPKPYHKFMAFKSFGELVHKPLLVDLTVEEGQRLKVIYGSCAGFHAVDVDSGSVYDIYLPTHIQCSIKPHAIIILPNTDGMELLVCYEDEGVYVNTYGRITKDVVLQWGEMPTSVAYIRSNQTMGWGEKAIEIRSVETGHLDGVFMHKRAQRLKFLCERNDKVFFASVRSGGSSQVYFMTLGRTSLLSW

Sequence of Aurora kinase B (Homo sapiens) (Q96GD4 whole entry): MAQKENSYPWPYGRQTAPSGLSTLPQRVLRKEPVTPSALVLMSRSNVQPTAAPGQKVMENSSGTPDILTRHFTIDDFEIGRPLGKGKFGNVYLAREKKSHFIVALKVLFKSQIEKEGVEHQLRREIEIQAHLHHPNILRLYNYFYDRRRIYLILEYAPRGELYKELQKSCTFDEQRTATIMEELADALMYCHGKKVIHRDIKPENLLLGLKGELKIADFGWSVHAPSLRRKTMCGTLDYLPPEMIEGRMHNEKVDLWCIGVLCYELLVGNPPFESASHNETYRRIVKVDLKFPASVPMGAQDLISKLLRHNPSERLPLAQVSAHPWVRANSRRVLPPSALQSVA
Sequence of BDNF/NT-3 growth factors receptor (Homo sapiens) (Q16620 32-822 limits assumed): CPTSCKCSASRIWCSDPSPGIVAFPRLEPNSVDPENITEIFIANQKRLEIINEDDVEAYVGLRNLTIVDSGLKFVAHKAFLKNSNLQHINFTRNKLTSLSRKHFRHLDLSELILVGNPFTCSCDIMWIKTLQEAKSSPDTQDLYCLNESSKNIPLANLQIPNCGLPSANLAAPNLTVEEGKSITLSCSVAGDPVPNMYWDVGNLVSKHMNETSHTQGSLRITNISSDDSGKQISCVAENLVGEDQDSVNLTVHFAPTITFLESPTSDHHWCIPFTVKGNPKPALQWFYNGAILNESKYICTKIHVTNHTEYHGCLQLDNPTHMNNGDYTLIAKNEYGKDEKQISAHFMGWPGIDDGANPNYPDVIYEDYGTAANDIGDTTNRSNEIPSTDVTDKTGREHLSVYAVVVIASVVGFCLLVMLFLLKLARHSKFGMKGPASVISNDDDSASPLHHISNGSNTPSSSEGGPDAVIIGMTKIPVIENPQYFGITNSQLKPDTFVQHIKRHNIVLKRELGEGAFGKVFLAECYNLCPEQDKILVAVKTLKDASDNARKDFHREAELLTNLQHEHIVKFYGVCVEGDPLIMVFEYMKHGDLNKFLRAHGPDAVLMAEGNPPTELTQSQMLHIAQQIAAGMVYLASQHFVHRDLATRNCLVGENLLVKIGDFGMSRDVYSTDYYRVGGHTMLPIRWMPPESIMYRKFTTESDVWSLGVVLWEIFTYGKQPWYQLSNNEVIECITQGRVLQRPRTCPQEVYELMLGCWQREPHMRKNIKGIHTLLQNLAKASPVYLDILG
Sequence of NT-3 growth factor receptor (Homo sapiens) (Q16288 32-839 limits assumed): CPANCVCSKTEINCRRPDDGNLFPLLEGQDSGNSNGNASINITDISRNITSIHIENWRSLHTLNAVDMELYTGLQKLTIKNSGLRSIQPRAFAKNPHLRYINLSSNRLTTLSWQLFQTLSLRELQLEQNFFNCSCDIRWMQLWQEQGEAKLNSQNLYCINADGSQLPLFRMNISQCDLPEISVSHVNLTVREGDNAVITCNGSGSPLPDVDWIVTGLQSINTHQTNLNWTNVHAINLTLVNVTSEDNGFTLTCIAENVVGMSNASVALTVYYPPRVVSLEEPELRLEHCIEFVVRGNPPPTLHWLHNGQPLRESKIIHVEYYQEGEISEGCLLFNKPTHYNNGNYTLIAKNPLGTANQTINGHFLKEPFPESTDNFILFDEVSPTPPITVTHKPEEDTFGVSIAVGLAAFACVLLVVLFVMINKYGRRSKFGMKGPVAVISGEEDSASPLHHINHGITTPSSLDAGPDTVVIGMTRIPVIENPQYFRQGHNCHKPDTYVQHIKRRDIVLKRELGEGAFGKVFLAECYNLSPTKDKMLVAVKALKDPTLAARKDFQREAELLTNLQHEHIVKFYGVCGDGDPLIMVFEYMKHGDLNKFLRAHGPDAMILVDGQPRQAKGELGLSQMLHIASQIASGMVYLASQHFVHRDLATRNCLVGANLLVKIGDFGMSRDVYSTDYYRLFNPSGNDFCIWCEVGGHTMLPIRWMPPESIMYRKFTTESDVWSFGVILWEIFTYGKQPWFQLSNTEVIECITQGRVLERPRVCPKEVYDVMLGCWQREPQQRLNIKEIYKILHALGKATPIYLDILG
Sequence of High affinity nerve growth factor receptor (Homo sapiens) (P04629 33-796 limits assumed): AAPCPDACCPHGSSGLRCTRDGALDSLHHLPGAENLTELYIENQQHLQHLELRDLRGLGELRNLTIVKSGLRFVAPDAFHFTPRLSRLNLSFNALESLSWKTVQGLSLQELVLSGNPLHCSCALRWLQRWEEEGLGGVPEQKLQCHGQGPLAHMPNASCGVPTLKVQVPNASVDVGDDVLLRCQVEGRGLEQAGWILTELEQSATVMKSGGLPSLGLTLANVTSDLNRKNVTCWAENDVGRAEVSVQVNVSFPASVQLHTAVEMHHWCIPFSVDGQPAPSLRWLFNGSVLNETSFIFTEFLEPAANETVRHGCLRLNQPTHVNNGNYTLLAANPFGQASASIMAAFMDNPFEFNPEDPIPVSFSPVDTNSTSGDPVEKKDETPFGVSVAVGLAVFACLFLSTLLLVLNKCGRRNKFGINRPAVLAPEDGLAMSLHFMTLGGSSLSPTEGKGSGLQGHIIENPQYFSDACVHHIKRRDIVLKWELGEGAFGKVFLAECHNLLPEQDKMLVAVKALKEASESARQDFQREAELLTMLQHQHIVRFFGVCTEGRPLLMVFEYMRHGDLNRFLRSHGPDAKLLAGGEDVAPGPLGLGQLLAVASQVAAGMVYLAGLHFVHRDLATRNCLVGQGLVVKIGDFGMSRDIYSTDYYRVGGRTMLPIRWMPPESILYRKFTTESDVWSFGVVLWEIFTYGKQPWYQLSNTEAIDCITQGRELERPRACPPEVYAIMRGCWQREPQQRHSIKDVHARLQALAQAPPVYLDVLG

In general, inhibition refers to the drop in the measured response relative to a control, in per cent. For the compound `CN(C)c1ccc2c(c1)/C(=C/Nc1ccc(S(N)(=O)=O)cc1)C(=O)N2`, the inhibition in [1] worked out at 46.2%; in [2] it was 15.4%; in experiment [3], 65.2%; in experiment [4] it was 21%; in [5], 73.1%; in experiment [6], 3.16%. The inhibition in [7] was found to be 4.14%; in experiment [8] it was 1.02%; in experiment [9] it was 12.5%; in [10], 6.26%; in experiment [11], 50.7%; in [12], 4.95%. Besides, the inhibition was determined as 30.4% in experiment [13]; 17.9% in [14]; 48% in experiment [15]; 3% in [16]; 18.1% in [17]; 5.66% in experiment [18]. For the same compound, the inhibition is 29.9% in experiment [19] and 23.9% in experiment [20].
For the compound `CCc1ccc(Oc2nccc(-c3c(-c4ccc(F)cc4)ncn3C3CCNCC3)n2)cc1`, the inhibition in experiment [1] amounted to 3.03%; in [2] it was 1.6%; in experiment [3], 2.36%; in experiment [4], 1.82%; in experiment [5] it was 3.29%; in [6] it was 6.85%. Further, the inhibition is 4.56% in experiment [7]; 1.68% in [8]; 4.86% in experiment [9]; 3.7% in [10]; 2.66% in [11]; 3.48% in experiment [12]. Also, the inhibition in experiment [13] was found to be 2.75%; in experiment [14], 1.29%; in experiment [15] it was 3.88%; in experiment [16], 4.86%; in [17], 8.03%; in experiment [18] it was 1.71%. The figures for the inhibition in [19] and in experiment [20] were 15.4% and 2.58%, respectively.
`COc1cc(Nc2ncc3c(C)nc(-c4cccc(Oc5ccccc5)c4)n3n2)cc(OC)c1OC`: the inhibition in experiment [1] came out at 1.05%; in experiment [2], 0.27%; in experiment [3], 1.55%; in experiment [4], 1.86%; in experiment [5], 2.38%; in [6], 2.38%. Moreover, the inhibition in [7] is 4.09%; in experiment [8], -0.63%; in experiment [9] it was 14.8%; in experiment [10] it was 2.19%; in experiment [11], 44.4%; in [12], 2%. The inhibition in [13] amounted to 15.8%; in experiment [14], 1.04%; in experiment [15] it was 30.1%; in experiment [16] it was 1.18%; in experiment [17], 1.99%; in experiment [18], 1.28%. For the same compound, the inhibition was 4.18% in [19] and 1.36% in experiment [20].
For the compound `COc1ccc(C2=C(N3CCc4ccccc43)C(=O)NC2=O)cc1`, the inhibition in [1] is 3.66%; in experiment [2] it was 3.2%; in experiment [3], 2.97%; in experiment [4], 3.23%; in experiment [5] it was 3.14%; in [6], 3.28%. Besides, the inhibition in experiment [7] is 4.15%; in [8], -3.26%; in experiment [9], 5.34%; in experiment [10], 1.27%; in experiment [11] it was 12.5%; in experiment [12], 0.57%. Moreover, the inhibition in [13] is 5.83%; in experiment [14], 1.68%; in experiment [15] it was -3.65%; in [16], 4.19%; in experiment [17], 10.4%; in experiment [18], 0.85%. In addition, the inhibition in experiment [19] amounted to 4.95%; in [20], 6.97%.
